Test results taken from PubChem BioAssay (NCI).
This is part of a sample that, as a whole, favours compounds with a hit. Of some 79,000 tested, about 15% had one in any assay. A number with no mark means an inactive call. Calls of active or inactive are those of the source. Cut-off read from the data, not from the text of the source: active = growth inhibition above about 70%; inactive = the rest.

Legend:
[1] = NCI Yeast Anticancer Drug Screen. Data for the rad52 strain (AID 147);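 note: 0% = growth of vehicle-treated control cultures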; details: S. cerevisiae rad52 mutant growth inhibition, active compounds read high
How it was run: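 Here a repair-compromised yeast strain receives each compound; its growth is then quantified and normalised to vehicle-only controls.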

[2] = NCI Yeast Anticancer Drug Screen. Data for the rad50EPP+ strain (AID 151);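 note: 0% = growth of vehicle-treated control cultures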; details: S. cerevisiae rad50 mutant strain, active compounds read high
How it was run: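 Read-out is yeast growth inhibition relative to vehicle; cells used were the rad50EPP+ strain.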

[3] = NCI Yeast Anticancer Drug Screen. Data for the mgt1 strain (AID 153); details: S. cerevisiae mgt1 mutant growth inhibition, active compounds read high
How it was run: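 Measured: inhibition of mgt1 yeast growth by compound, normalized to vehicle-treated cultures.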

[4] = NCI Yeast Anticancer Drug Screen. Data for the rad50 strain (AID 155);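 note: 0% = growth of vehicle-only cultures of the same strain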; details: S. cerevisiae rad50 strain growth inhibition, active compounds read high
How it was run: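 Inhibition values express reduced yeast growth in compound-treated cultures relative to vehicle-treated controls.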

[5] = NCI Yeast Anticancer Drug Screen. Data for the mec2-1 strain (AID 157); details: S. cerevisiae mec2-1 strain, active compounds read high
How it was run: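 Using mec2-1 yeast: add compound, measure growth, express inhibition versus vehicle-treated cultures.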

[6] = NCI Yeast Anticancer Drug Screen. Data for the rad14 strain (AID 159);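 note: 0% = growth of vehicle-treated control cultures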; details: S. cerevisiae rad14 strain growth inhibition, active compounds read high
How it was run: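 A mutant yeast strain defective in DNA damage repair is treated with compound; inhibition of its growth is scored against untreated, vehicle-exposed cultures.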

[7] = NCI Yeast Anticancer Drug Screen. Data for the sgs1 mgt1 strain (AID 161);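 note: 0% = growth of cultures given vehicle only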; details: S. cerevisiae sgs1 mgt1 strain, active compounds read high
How it was run: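 Yeast cells carrying a defined DNA-repair defect were exposed to test compounds. Growth inhibition was measured relative to vehicle-treated controls.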

[8] = NCI Yeast Anticancer Drug Screen. Data for the cln2 rad14 strain (AID 165);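 note: 0% = growth equal to vehicle treated cultures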; details: S. cerevisiae cln2 rad14 strain, active compounds read high
How it was run: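 Yeast strain cln2 rad14, bearing defects in cell cycle control and DNA repair, serves as the test system; values reflect growth inhibition compared with vehicle.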

[9] = NCI Yeast Anticancer Drug Screen. Data for the bub3 strain (AID 167); details: S. cerevisiae bub3 mutant strain, active compounds read high
How it was run: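 Steps: expose the mutant yeast strain to compound; grow alongside vehicle-treated cultures; measure growth; express inhibition against the vehicle cultures.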

[10] = NCI Yeast Anticancer Drug Screen. Data for the wt2 strain (AID 169);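 note: 0% = growth of vehicle-treated yeast cultures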; details: S. cerevisiae wt2 strain growth inhibition, active compounds read high
How it was run: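 Treated yeast vs. vehicle-treated yeast: growth inhibition determined.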

[11] = NCI Yeast Anticancer Drug Screen. Data for the mlh1 strain (AID 171);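 note: 0% = growth of vehicle-treated control cultures of the same strain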; details: S. cerevisiae mlh1 strain growth inhibition, active compounds read high
How it was run: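 A yeast strain with a defined genetic lesion serves as the test organism. Cultures receive compound or vehicle, and growth is measured.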

[12] = NCI Yeast Anticancer Drug Screen. Data for the sgs1 strain (AID 173);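 note: 0% = growth of vehicle-only control cultures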; details: S. cerevisiae sgs1 mutant, active compounds read high
How it was run: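 A genetically defined yeast mutant is incubated with the test compound, and its growth is compared to that of the same strain given vehicle.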

[13] = NCI Yeast Anticancer Drug Screen. Data for the mlh1 rad18 strain (AID 175); details: S. cerevisiae mlh1 rad18 strain growth inhibition, active compounds read high
How it was run: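 Steps: expose repair-defective yeast to compound; measure growth; express inhibition against vehicle-treated controls.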

[14] = NCI Yeast Anticancer Drug Screen. Data for the rad18 strain (AID 177); details: S. cerevisiae rad18 mutant growth inhibition, active compounds read high
How it was run: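 Measured value is growth inhibition of a yeast strain bearing a DNA repair alteration, referenced to vehicle-treated cells.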

[15] = at 5.0 µM (retest, dose inferred, filed as 0.5)
[16] = at 50.0 µM (retest, dose inferred, filed as 5.0)

## O=C(O)C1CCCCC1c1c2ccc(=O)c(O)c-2oc2c(O)c(O)ccc12 (stereo not drawn)
[1]; at 1.2 µM
  growth inhibition: -18%
[1]; at 3.7 µM
  growth inhibition: -26%
[1]; at 11.0 µM
  growth inhibition: -20%
[1]; at 33.0 µM
  growth inhibition: 24%
[1]; at 100.0 µM
  growth inhibition: 79% (active)
[2]; at 1.2 µM
  growth inhibition: -9%
[2]; at 3.7 µM
  growth inhibition: 0%
[2]; at 11.0 µM
  growth inhibition: -24%
[2]; at 33.0 µM
  growth inhibition: -39%
[2]; at 100.0 µM
  growth inhibition: -48%
[3]; at 1.2 µM
  growth inhibition: 11%
[3]; at 3.7 µM
  growth inhibition: 10%
[3]; at 11.0 µM
  growth inhibition: 15%
[3]; at 33.0 µM
  growth inhibition: 53%
[3]; at 100.0 µM
  growth inhibition: 86% (active)
[4]; at 1.2 µM
  growth inhibition: -12%
[4]; at 3.7 µM
  growth inhibition: -22%
[4]; [15]
  growth inhibition: 9%
[4]; at 11.0 µM
  growth inhibition: -16%
[4]; at 33.0 µM
  growth inhibition: 28%
[4]; [16]
  growth inhibition: 77% (active)
[4]; at 50.0 µM
  growth inhibition: 77.8% (active)
[4]; at 100.0 µM
  growth inhibition: 77% (active)
[5]; at 1.2 µM
  growth inhibition: -38%
[5]; at 3.7 µM
  growth inhibition: -32%
[5]; [15]
  growth inhibition: -7%
[5]; at 11.0 µM
  growth inhibition: -13%
[5]; at 33.0 µM
  growth inhibition: 46%
[5]; [16]
  growth inhibition: 80% (active)
[5]; at 50.0 µM
  growth inhibition: 82.1% (active)
[5]; at 100.0 µM
  growth inhibition: 85% (active)
[6]; at 1.2 µM
  growth inhibition: -17%
[6]; at 3.7 µM
  growth inhibition: -7%
[6]; at 11.0 µM
  growth inhibition: -9%
[6]; at 33.0 µM
  growth inhibition: 19%
[6]; at 100.0 µM
  growth inhibition: 84% (active)
[7]; [15]
  growth inhibition: 7%
[7]; [16]
  growth inhibition: 80% (active)
[7]; at 50.0 µM
  growth inhibition: 59.4%
[8]; [15]
  growth inhibition: -21%
[8]; [16]
  growth inhibition: 74% (active)
[8]; at 50.0 µM
  growth inhibition: 56.2%
[9]; at 1.2 µM
  growth inhibition: 0%
[9]; at 3.7 µM
  growth inhibition: 6%
[9]; [15]
  growth inhibition: -7%
[9]; at 11.0 µM
  growth inhibition: 12%
[9]; at 33.0 µM
  growth inhibition: 72% (active)
[9]; [16]
  growth inhibition: 80% (active)
[9]; at 50.0 µM
  growth inhibition: 87.2% (active)
[9]; at 100.0 µM
  growth inhibition: 86% (active)
[10]; at 1.2 µM
  growth inhibition: -32%
[10]; at 3.7 µM
  growth inhibition: -23%
[10]; at 11.0 µM
  growth inhibition: -25%
[10]; at 33.0 µM
  growth inhibition: 13%
[10]; at 100.0 µM
  growth inhibition: 73% (active)
[11]; at 1.2 µM
  growth inhibition: -30%
[11]; at 3.7 µM
  growth inhibition: -9%
[11]; at 11.0 µM
  growth inhibition: -33%
[11]; at 33.0 µM
  growth inhibition: 38%
[11]; at 100.0 µM
  growth inhibition: 74% (active)
[12]; at 1.2 µM
  growth inhibition: -11%
[12]; at 3.7 µM
  growth inhibition: -20%
[12]; at 11.0 µM
  growth inhibition: -16%
[12]; at 33.0 µM
  growth inhibition: 33%
[12]; at 100.0 µM
  growth inhibition: 74% (active)
[13]; [15]
  growth inhibition: -3%
[13]; [16]
  growth inhibition: 84% (active)
[13]; at 50.0 µM
  growth inhibition: 75.3% (active)
[14]; at 1.2 µM
  growth inhibition: -8%
[14]; at 3.7 µM
  growth inhibition: 5%
[14]; at 11.0 µM
  growth inhibition: 2%
[14]; at 33.0 µM
  growth inhibition: 20%
[14]; at 100.0 µM
  growth inhibition: 80% (active)
